Among the data in PubChem BioAssay AID651955 (The Scripps Research Institute Molecular Screening Center, 2012) are activation values, retold here.

About 40 (2%) of roughly 2,400 compounds were called active. A selection follows. Unmarked numbers belong to inactive results. No stated cut-off is given here; in the data, active means activation above about 37%; inactive means the rest.

The target of the experiment is Trace amine-associated receptor 1 (Homo sapiens) (UniProt Q96RJ0). The experiment is described as follows: TAAR1 activation by candidate antagonists – cell-based, fluorescence, counter-screen for TAAR1 antagonist project (AID 651955).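 Further: CHO cells stably expressing TAAR1 with calcium dye readout; 0% = DMSO vehicle and 100% = full agonist response.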 The following applies: hTAAR1 cell line, agonist mode, at 3 µM, hits give high values.
Sequence of Trace amine-associated receptor 1 (Homo sapiens) (Q96RJ0 whole entry, looked up): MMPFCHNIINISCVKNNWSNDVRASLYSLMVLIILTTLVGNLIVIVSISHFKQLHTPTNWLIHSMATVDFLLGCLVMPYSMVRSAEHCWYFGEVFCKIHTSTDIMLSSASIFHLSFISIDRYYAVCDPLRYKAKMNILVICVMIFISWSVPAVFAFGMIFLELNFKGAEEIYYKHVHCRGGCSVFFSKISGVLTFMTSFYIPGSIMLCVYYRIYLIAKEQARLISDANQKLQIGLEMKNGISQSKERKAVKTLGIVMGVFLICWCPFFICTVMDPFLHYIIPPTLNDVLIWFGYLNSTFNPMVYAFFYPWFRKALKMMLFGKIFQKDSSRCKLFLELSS
Regarding `COc1ccc(S(=O)(=O)N(CC(=O)NCc2ccco2)c2ccc(F)cc2)cc1`, the activation is 7.31%. As to `CC(C)(C)OC(=O)NCCCCCNC(=O)c1nc[nH]c1C(=O)NCc1ccccc1`, the activation is 7.66%. Next, `COc1ccc(-c2cc(C(=O)Nc3ccccc3O)c3ccccc3n2)cc1`: 16.7%.

With `COc1cc(SC#N)ccc1N=Cc1c(C)[nH]n(-c2ccc(C)cc2)c1=O`, the activation is 1.06%. Under `CSc1nc(-c2ccccc2)nc(C(Cl)Cl)n1` stands 2.73%; under `O=C(CCc1ccccc1)Nc1cccc(-c2nnc(-c3ccco3)o2)c1`, 7.95%. On to `CNC(=O)c1ccsc1NC(=O)c1ccc(S(=O)(=O)N2CCc3ccccc32)cc1`, for which the activation was 6.5%. Next, `COC(=O)Cc1nnn2c1[C@H](C)[C@H](c1ccccc1[N+](=O)[O-])OCC2`: 1.8%; `CCOc1ccc(N2CC(C(=O)N/N=C/c3sccc3C)CC2=O)cc1` (configuration not stated): 3.12%. For the compound `COc1cc2ccccc2cc1C(=O)Nc1ccc(NC(=O)c2cccs2)cc1`, the activation was 7.6%.

Regarding `COc1ccc(S(=O)(=O)N2CCCC(C(=O)Nc3ccc(NC(=O)c4ccccn4)cc3)C2)cc1` (configuration not stated), the activation is 11%.

Take `O=C(N/N=C/c1ccc(Cl)c(Cl)c1)c1ccc2nc[nH]c2c1`: the activation was 13.9%. For the compound `COc1ccc2[nH]c(=O)c(CN(Cc3cccnc3)S(=O)(=O)c3ccccc3F)cc2c1`, the activation was 12.6%.

As for `Cc1ccc(SCc2c(C(=O)N/N=C/c3cccnc3)nnn2-c2nonc2N)cc1`, the activation is 17.1%.

With `CC/C(=N/Nc1ccccc1)c1cnnc(SC)n1`, the activation is -4.06%.

Consider `O=C(Nc1ccc(-c2nnc(-c3ccccc3)o2)cc1)c1ccc(Br)o1`, for which the activation was -1.1%.

In the case of `O=C(N/N=C/c1ccc(OC(=O)c2ccccc2Cl)cc1)c1ccc(O)cc1`, the activation is 13.1%. Next, `Nc1nonc1-n1nnc(C(=O)N/N=C/c2c[nH]c3ccccc23)c1-c1ccccc1`: 2.36%; `Cc1cccc(NC(=O)c2nc[nH]c2C(=O)NCC(=O)OCc2ccccc2)c1`: 3.94%; `OC(c1ccccc1)(c1ccccc1)C1CCN(CCCOc2ccc(-c3ccsc3)cc2)CC1`: 33.1%. As to `CCOc1ccc(NC(=O)N2CC=C(n3c(=O)[nH]c4ccccc43)CC2)cc1`, the activation was 6.44%. As to `CCN1CCc2c(C#N)c(NCc3ccccc3)nc(NCCO)c2C1`, the activation was 8.1%. Take `CC(=O)c1ccccc1OCc1ccc(C(=O)c2ccccc2)cc1`: the activation was 6.46%. Under `COc1ccc(-c2cc(C(=O)N(C)Cc3ccc(OC)c(OC)c3OC)c3ccccc3n2)cc1OC` stands 8.62%; under `O=C(NCCN1CCOCC1)c1ccc(/C=C2\Sc3ccccc3N(Cc3ccc(F)cc3)C2=O)cc1`, 12.4%; under `Cc1cccc(C)c1NC(=O)CNC(=O)C1CCCC1`, 6.49%.

Turning to `COc1ccc(/C=C/C(=O)Nc2ccc(C34CC5CC(CC(O)(C5)C3)C4)cc2)cc1OC`, the activation was 11.1%. Next, `O=C(NCCN1CCOCC1)c1ccccc1N1C(=O)[C@@H]2Cc3c([nH]c4ccccc34)C(c3cccc(Cl)c3)N2C1=O` (some centres not stated): 5.75%; `O=C(COC(=O)c1ccccc1SCC(=O)N1CCCC1)Nc1ccccc1OC(F)F`: 7.54%; `Cc1ccccc1NC(=O)Cc1nc(COC(=O)C(C)(C)Oc2ccc(Cl)cc2)cs1`: 10.5%. Next, `Oc1ccccc1N1CCN(c2ncnc3sc(-c4ccccc4)cc23)CC1`: 2.9%; `O=C(CN1CCCSc2ccccc21)N1CCN(S(=O)(=O)c2cccc(F)c2)CC1`: 6.06%. Under `C[C@@H]1CN([C@@H](C)CO)S(=O)(=O)c2ccc(C#Cc3cccc(F)c3)cc2O[C@H]1CN(C)S(=O)(=O)c1cn(C)cn1` stands 9.74%.

Take `O=C(Oc1ccc(-c2nnco2)cc1)c1ccc(F)c(S(=O)(=O)N2CCOCC2)c1`: the activation is 14.6%. Next, `COc1ccc(CCNC2=C(Cl)C(=O)N(Cc3ccccc3)C2=O)cc1OC`: 7.18%; `O=c1[nH]c(CSc2ncc(-c3ccc(F)cc3)n2Cc2ccco2)nc2ccccc12`: 17.5%; `O=C1c2ccccc2C(=O)N1CCC#Cc1ccc2cc(C3(O)CCCCC3)oc(=O)c2c1`: 10.5%.

For `COc1ccc(C(=O)Nc2ccccc2C(=O)N/N=C/c2ccc(O)c(OC)c2)cc1`, the activation is 8.37%.

Regarding `CCC(=O)Oc1cccc(C(=O)Nc2ccc(-c3nnc(-c4ccco4)o3)cc2)c1`, the activation is 3.83%.

With `CC(=O)Nc1ccc(NC(=O)COC(=O)C2CCC(C(C)(C)C)CC2)cc1` (configuration not stated), the activation is 23.7%. In the case of `C=CCC[C@H](Cc1ccc(F)cc1)C(=O)OC[C@H](C)NC(=O)[C@H](CC=C)CC(=O)N(CCO)Cc1ccccc1`, the activation was 6.83%. With `CSC(=S)N/N=C/c1c[nH]c2ccccc12`, the activation was 12%.

With `COc1ccc(N(CC(=O)N/N=C/c2cccs2)S(=O)(=O)c2ccc(OC)c(OC)c2)cc1`, the activation is 11.5%.

As to `Fc1ccc(/C=N/Nc2nc(-c3cccnc3)nc3ccccc23)cc1`, the activation is 3.24%. For the compound `COc1ccc(-c2cc(C(=O)N(C)CC(=O)Nc3ccccc3Cl)c3ccccc3n2)cc1OC`, the activation is 6.79%.

As to `O=C(COC(=O)CCCSc1nc2ccccc2[nH]1)Nc1ccc(Oc2ccccc2)cc1`, the activation was 9.65%. Next, `CCN=C1SC(CC(=O)Nc2ccc(C)cc2)C(=O)N1CC` (configuration not stated): 12.6%. Consider `CSCCC(NC(=O)COc1ccccc1)C(=O)OCC(=O)c1cc2ccccc2o1` (configuration not stated), for which the activation was 3.28%.

For `CSCCC(NC(=O)COc1ccccc1)C(=O)OCCOc1ccc(Br)cc1` (configuration not stated), the activation was 4.8%.

In the case of `Cn1c(C(=O)NCCc2ccsc2)cc2c(=O)n(C)c3ccccc3c21`, the activation was 4.37%.

As for `Cc1ccc2c(c1)N(CC(=O)NCCc1ccc(Cl)cc1)C(=O)c1cccnc1O2`, the activation was 5.11%. Under `Clc1ccc(Nc2ncnc3c2nnn3Cc2ccccc2)cc1` stands 6.12%; under `CC(C)N(Cc1ccccc1)C(=O)COC(=O)c1ccccc1SCC(=O)N1CCCC1`, 10.5%; under `Cc1ccc(NC(=O)c2ccc(CSc3ncnc4nc[nH]c34)cc2)c(C)c1`, 3.79%. Under `Cc1ccccc1OCC(=O)Nc1ccc(N2CCN(C(=O)C(C)C)CC2)c(Cl)c1` stands 10.6%. Turning to `O=C(NCc1ccc2c(c1)OCO2)c1c(-c2ccsc2)sc2ccccc12`, the activation was -1.93%. Turning to `COC(=O)Cc1nnn2c1[C@H](C)[C@H](c1ccccc1Br)OCC2`, the activation is 7.69%. Under `N#Cc1cccc(NC(=O)COC(=O)c2ccccc2C(=O)c2ccc(Cl)c([N+](=O)[O-])c2)c1` stands 3.29%. Under `C=CCC[C@@H](Cc1ccc(F)cc1)C(=O)O[C@H](CNC(=O)[C@H](CC=C)CC(=O)N(CCO)Cc1ccccc1)c1ccccc1` stands 2.53%; under `C/C(=N\Nc1ncc(Cl)cc1Cl)c1ccc(S(=O)(=O)NCc2ccco2)cc1`, -4.54%; under `CCOC(=O)C1C(c2ccc(OC)c(OC)c2)c2c([nH][nH]c2=O)CC1(C)O` (configuration not stated), 3.71%. Take `C=CCc1cc(S(=O)(=O)c2ccc(O)c(CC=C)c2)ccc1O`: the activation is 9.65%.

Turning to `COc1ccc(C2=NOC(Cn3nc(C(=O)NCc4ccc5c(c4)OCO5)cc3-c3ccccc3)C2)cc1` (configuration not stated), the activation is 6.17%.

For `COC(=O)c1sccc1NC(=O)c1cc(OC)c(OC)c(OC)c1`, the activation is 6.39%. Next, `CC(=O)n1cc([C@H]2C=C(C(=O)N3CCOCC3)O[C@@H](OCc3ccc(CO)cc3)C2)c2ccccc21`: 9.37%.

Turning to `COc1cc(/C=C2/C(=O)ON=C2C)ccc1OCc1ccccc1F`, the activation was 18.6%. Next, `COc1ccc(C(=O)Nc2cccc(NC(=O)c3ccc(OC)cc3OC)n2)c(OC)c1`: 6.39%; `COc1ccc(Cl)cc1NC(=O)CCS(=O)(=O)c1cc2c(cc1C)NC(=O)CO2`: 7.53%.

On to `CCOC(=O)C1=C(NC(=S)NC(=O)c2ccccc2)c2ccccc2CC1(C)C`, for which the activation is 31.1%. Take `COc1cc(OC)cc(C(=O)OCC(=O)Nc2sccc2C(N)=O)c1`: the activation was 16.7%. Next, `COc1ccc(NC(=O)C2CCCN(S(=O)(=O)c3cccc4cccnc34)C2)cc1OC` (configuration not stated): 5.06%; `Cc1nn(-c2ccccc2)c(C)c1NC(=O)COC(=O)c1cc(Cl)ccc1O`: 10.5%.

With `Cn1c2ccccc2c(=O)c2c(=O)n(Cc3ccco3)c(COc3ccccc3)nc21`, the activation was 39.4% (active). Next, `COc1ccc(CC(=O)Nc2c(C(N)=O)oc3ccccc23)cc1`: 6.71%; `Cc1cc(Br)ccc1NC(=O)c1cnc(N2CCN(c3ccccn3)CC2)c2ccccc12`: 5.88%. With `Cc1cccc(NC(=O)c2ccc(COc3ccccc3[N+](=O)[O-])o2)n1`, the activation is 1.12%. Next, `Cc1cc(C(C)(C)C)oc1C(=O)N(CC(=O)NC1CCCC1)Cc1ccc(Cl)cc1`: 34.2%; `CCc1ccc2c(c1)NC(=O)C2(C)Cc1ccc(OC(F)(F)F)cc1` (configuration not stated): 25.6%. Next, `O=C(O)c1ccc(NC(=O)c2cn(-c3ccccc3)nc2-c2ccc(Cl)cc2)cc1`: -1.05%; `Cc1nc(N2CCN(c3ccccn3)CC2)c2c(C)c(C(=O)Nc3ccc(F)cc3)sc2n1`: 5.28%; `COc1ccc(NC(=O)c2cc(-c3ccc(C)o3)nc3ccccc23)cc1`: 6.61%.

As to `C[C@H](NC(=O)c1nc[nH]c1C(=O)NCC(=O)OC(C)(C)C)C(=O)OCc1ccccc1`, the activation is 11.1%.
